Measured values from PubChem BioAssay (NCI).
The panel holds about 83,000 compounds, 20% with a hit somewhere; the sample as a whole holds those more often.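 Testing used 96-well plates and a 48-hour single-concentration exposure. Example: -40 means 40% of the starting cells died.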 The source made the active and inactive calls. The calls were made as follows: active = growth percent below 10; inactive = the rest.

How the values were obtained:
Experiment in all cases: NCI-60 one-dose screen, 48 h (100 = growth as untreated, 0 = no growth, -100 = all killed)
[1] = system: SK-MEL-2 melanoma; conditions: 10 µM unless noted
[2] = system: EKVX NSCLC; conditions: 10 µM unless noted
[3] = system: SN12C renal; conditions: 10 µM unless noted
[4] = system: UO-31 renal; conditions: 10 µM unless noted
[5] = system: TK-10 renal; conditions: 10 µM unless noted
[6] = system: ACHN renal; conditions: 10 µM unless noted
[7] = system: CAKI-1 renal; conditions: 10 µM
[8] = system: A498 renal; conditions: 10 µM unless noted
[9] = system: CCRF-CEM leukemia; conditions: 10 µM unless noted
[10] = system: MOLT-4 leukemia; conditions: 10 µM unless noted
[11] = system: SR leukemia; conditions: 10 µM unless noted
[12] = system: RPMI-8226 leukemia; conditions: 10 µM unless noted
[13] = system: OVCAR-8 ovarian; conditions: 10 µM unless noted
[14] = system: OVCAR-5 ovarian; conditions: 10 µM unless noted
[15] = system: OVCAR-4 ovarian; conditions: 10 µM unless noted
[16] = system: SK-OV-3 ovarian; conditions: 10 µM unless noted
[17] = system: IGROV1 ovarian; conditions: 10 µM unless noted
[18] = system: OVCAR-3 ovarian; conditions: 10 µM unless noted
[19] = system: HS 578T breast; conditions: 10 µM unless noted
[20] = system: NCI/ADR-RES ovarian; conditions: 10 µM unless noted

Measured: growth

COc1cc(/C=N/n2cnc3oc(-c4ccccc4)cc3c2=N)cc(CN2CCOCC2)c1O
inactive: [1] 104% | [2] 89.9% | [3] 72.4% | [4] 74% | [5] 102% | [6] 28% | [7] 43.7% | [8] 53.8% | [9] 26.2% | [10] 52.9% | [11] 32% | [12] 27.5% | [13] 60.4% | [14] 84.2% | [15] 72.6% | [16] 68.4% | [17] 21.7% | [18] 108% | [19] 14.8% | [20] 72.5%

Nc1c(C(=O)c2ccccc2)sc2nc(-c3cnccn3)cc(-c3cccs3)c12
inactive: [1] 111% | [2] 95.6% | [3] 95.2% | [4] 88.4% | [5] 106% | [6] 98.3% | [7] 89.9% | [8] 106% | [9] 100% | [10] 105% | [11] 105% | [12] 108% | [13] 103% | [14] 103% | [15] 106% | [16] 103% | [17] 97.4% | [18] 108% | [19] 98.8% | [20] 107%

O=C(NCCNc1cc(-c2cn(-c3ccccc3)nc2-c2cccc(O)c2)ccn1)Nc1ccc(Cl)c(C(F)(F)F)c1
inactive: [1] 104% | [2] 56.7% | [3] 65.6% | [4] 42.1% | [5] 98.1% | [6] 44.2% | [7] 46% | [8] 72.5% | [9] 54.1% | [10] 47.1% | [11] 65.5% | [12] 17.5% | [13] 74.1% | [14] 59.9% | [15] 73.5% | [16] 94.6% | [17] 69% | [19] 41.6%

O=C1Nc2ccc(Br)cc2/C1=N\c1nnc(-c2ccc(Cl)cc2)o1
inactive: [1] 87.6% | [2] 72.5% | [3] 85.7% | [4] 62.3% | [5] 187% | [6] 74.9% | [7] 59% | [8] 69.4% | [9] 35.7% | [10] 36.6% | [11] 10.9% | [12] 62.5% | [13] 82.6% | [14] 98.7% | [15] 86.4% | [16] 73.3% | [17] 55.3% | [19] 83.1%

O=C1CSC(=O)N1Cc1cc2ccccc2nc1Cl
inactive: [1] 94.7% | [2] 98.7% | [3] 97.4% | [4] 77.7% | [5] 98.5% | [6] 104% | [7] 86.1% | [8] 106% | [9] 107% | [10] 102% | [11] 98.2% | [12] 98.8% | [13] 98.7% | [14] 101% | [15] 99.2% | [16] 110% | [17] 99.9% | [19] 97.1%

NCCN1CCN(c2nc(-c3ccccc3)nc3nc(-c4ccccc4)oc23)CC1
active: [2] 2% | [3] -79.4% | [4] -89.2% | [5] -28.7% | [6] -95.4% | [7] -90.1% | [9] 1.25% | [10] -0.256% | [12] -27.9% | [13] -16.4% | [14] -82.9% | [15] -59.7% | [17] -71.6% | [18] -78.6% | [20] -45.3%
inactive: [1] 102% | [8] 61.7% | [11] 20.7% | [16] 100% | [19] 100%

NC(=O)N1N=C(c2cc3ccccc3oc2=O)CC1c1cn(-c2ccccc2)nc1-c1ccc(Cl)cc1 (stereo not given)
active: [9] 7.27%
inactive: [1] 71.8% | [2] 24.3% | [3] 47.4% | [4] 17.8% | [5] 93.4% | [6] 32.5% | [7] 32.9% | [8] 54.5% | [10] 17.3% | [11] 44.2% | [12] 48.4% | [13] 37.1% | [14] 64.9% | [15] 34.9% | [16] 75.6% | [17] 28.8% | [18] 17.6% | [19] 65.1% | [20] 29.3%

O=[N+]([O-])c1ccc(-c2nnc(SCc3ccc(O)c4ncccc34)o2)cc1
active: [4] 7.09% | [18] 8.31% | [19] 2.14%
inactive: [1] 25% | [2] 27.3% | [3] 17.1% | [5] 29.2% | [6] 12.6% | [7] 22.9% | [8] 27.7% | [9] 19.2% | [10] 25.1% | [11] 45% | [12] 15% | [13] 22% | [14] 49% | [15] 17.3% | [16] 11.1% | [17] 31.7% | [20] 25.3%

CN1CCN(Cc2ccc(NC(=O)c3cncc(C#Cc4cnc5ccc(O[C@H]6CCOC6)nn45)c3)cc2C(F)(F)F)CC1
active: [1] -88% | [2] -69.7% | [3] -48.4% | [4] -94% | [5] -87.2% | [6] -97.1% | [7] -96.2% | [8] -92.9% | [9] 2.84% | [10] -1.92% | [11] -22.8% | [12] -15.3% | [13] -72.6% | [14] -62.5% | [15] -58.9% | [16] -26% | [17] -57.6% | [19] -34.1% | [20] -30.9%

N/C(=N\c1nc2c(Cl)cccc2s1)C(Cl)(Cl)Cl
inactive: [1] 105% | [2] 52.6% | [3] 91.9% | [4] 61% | [5] 83.5% | [6] 19.6% | [7] 43.9% | [8] 29.9% | [9] 97.3% | [10] 92.1% | [11] 94.2% | [12] 53.3% | [13] 87.6% | [14] 95.5% | [15] 76% | [16] 91.3% | [17] 89.1% | [18] 57.9% | [19] 80.2% | [20] 89%

CCN(CC)CCN1C(=O)c2c(c3c4cc(Br)ccc4[nH]c3c3ccc4ccccc4c23)C1=O
inactive: [1] 116% | [7] 12.8% | [8] 57.6% | [15] 36.6% | [16] 61.9%
active: [2] -88.1% | [3] -71.4% | [4] -86.1% | [5] -73% | [6] -100% | [9] 1.96% | [10] -30.7% | [11] -24.6% | [12] -42.4% | [13] -58.2% | [14] -95.2% | [17] -83.7% | [19] -4.17% | [20] -76.3%

O=C(c1ccc(O)cc1)[C@@H]1[C@@H]2CCCN2[C@@]2(C(=O)N(C(=O)c3ccc(F)cc3)c3ccccc32)[C@H]1c1ccc(F)cc1
inactive: [1] 110% | [2] 83.4% | [3] 87.3% | [4] 60.4% | [5] 143% | [6] 90% | [7] 70.1% | [8] 82.5% | [9] 67.2% | [10] 68% | [11] 60.8% | [12] 75.6% | [13] 93.2% | [14] 111% | [15] 91.1% | [16] 104% | [17] 63.1% | [19] 105% | [20] 98.8%

COc1ccc(-c2nn(-c3ccccc3)cc2/C=C/C(=O)c2ccc(NC(=O)CCCCCCC(=O)NO)cc2)cc1
inactive: [1] 109% | [2] 97.2% | [3] 92.7% | [4] 93.7% | [5] 107% | [6] 111% | [7] 81.9% | [8] 68.4% | [9] 92.5% | [10] 70.3% | [11] 110% | [12] 115% | [13] 99.7% | [14] 108% | [15] 97.5% | [16] 91.7% | [17] 96.2% | [19] 87.2% | [20] 97.8%

O=C1[C@H]2Cc3c([nH]c4ccccc34)[C@@H](c3ccc(Cl)cc3)N2C(=O)CN1C1CCN(Cc2c(Cl)cccc2Cl)CC1
active: [4] 2.51% | [6] -33.8% | [17] -44.1%
inactive: [1] 102% | [2] 78.6% | [3] 81.3% | [5] 107% | [7] 54.6% | [8] 111% | [9] 65.8% | [10] 97.3% | [11] 29.8% | [12] 88.4% | [13] 89.2% | [14] 98.1% | [15] 87.1% | [16] 108% | [18] 100% | [19] 88.2% | [20] 81.5%

O=C(O)c1ccc(-n2cc(CNc3ccc(F)cc3)c(-c3ccc(C(F)(F)F)cc3)n2)cc1
inactive: [1] 110% | [2] 74.4% | [3] 94.4% | [4] 67.2% | [5] 110% | [6] 76.6% | [7] 76.2% | [8] 90.3% | [9] 81.9% | [10] 81% | [11] 109% | [12] 86.5% | [13] 71.8% | [14] 106% | [15] 86.8% | [16] 95.2% | [17] 95% | [18] 84.1% | [19] 88.8% | [20] 87%

Cc1cc(O)c2c(c1)C(=O)C(c1c(C)cc3c(c1O)C(=O)C=CC3=O)=CC2=O
inactive: [1] 123% | [2] 100% | [3] 74.7% | [5] 14.2% | [7] 13.8% | [8] 122% | [9] 19.3% | [10] 41.4% | [11] 11.1% | [12] 15.2% | [13] 82.5% | [14] 117% | [15] 86.3% | [16] 89.2% | [17] 108% | [18] 23.4% | [19] 102% | [20] 100%
active: [4] -14.9% | [6] -8.41%
